The nature of experiment [1]: Nuclear factor erythroid 2-related factor 2/antioxidant responsive element (Nrf2/ARE) small molecule agonists: luciferase reporter gene qHTS assay in human keratinocytes (AID 1919969; also: nearly all actives have a fitted effect of over 35% in size). (In general: Reporter assays use an easily measured gene product as a stand-in for the process of interest.)
The target in experiment [2] is Gonadotropin-releasing hormone receptor (Homo sapiens) (UniProt P30968). Description: Human gonadotropin-releasing hormone receptor (GnRHR) small molecule agonists, calcium flux assay in GnRHR-HEK293 cells (AID 1920063). Also: nearly all actives have a fitted effect of over 35% in size. The method, boiled down:
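Compounds dissolved in DMSO are pin-transferred onto dye-loaded GnRHR-HEK293 cells, which were seeded 18 h before at 37 C/5% CO2. Calcium signal is read as fluorescence intensity at 1 s intervals for 3 min.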
A general note: Calcium flux is commonly read through the fluorescence of an indicator in the cells.

In experiment [3] the target is KiSS-1 receptor (Homo sapiens) (UniProt Q969F8). Description: Human kisspeptin (KISS1R) small molecule agonists, calcium flux assay in KISS1R-HEK293 cells (AID 1920064; active = well fitted activation curve with a large enough effect in the repeat runs). The gist of the method:
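Cell line: HEK293, stable human KISS1R. Dye loading 1 h at 37 C after 18 h culture. Read: kinetic fluorescence, 480/540 nm, 3 min at 1 s intervals.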

Experiment [4] in a line: G protein-coupled receptor (GPCR) small molecule agonists, calcium flux assay: HEK293 wild type cell line counter screen (AID 1920065). The method, boiled down:
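Tox21 10K compounds, 15 concentrations each in triplicate, pin-transferred in DMSO onto dye-loaded cells; kinetic read at 480/540 nm for 3 min, 1 s intervals.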

Experiment [5] is described as follows: p53 small molecule agonists, cell-based qHTS assay with human liver microsomes (AID 1963577). The gist of the method: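 p53RE-bla reporter cells were pre-incubated 5 h at 37 C, then treated with compounds plus human liver microsomes (0.5 mg/mL final) and NADPH (0.5 mg/mL final) for 16 h at 37 C. Beta-lactamase activity was read by LiveBLAzer fluorescence after 2 h at room temperature.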
(In general: In qHTS, concentration-response curves come from the screen itself.)

Experiment [6] can be described thus: p53 small molecule agonists, cell-based qHTS assay with rat liver microsomes (AID 1963578). The gist of the method:
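p53RE-bla cells were exposed to compounds together with rat liver microsomes (0.5 mg/mL final) and NADPH (0.5 mg/mL final) for 16 h at 37 C, then read by LiveBLAzer beta-lactamase fluorescence after 2 h at room temperature.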

Experiment [7] in a line: p53 small molecule agonists, cell-based qHTS assay with rat liver microsomes: qHTS cell viability counter screen (AID 1963580). Also: nearly all actives have a fitted effect of over 45% in size. The gist of the method:
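Counter screen for cytotoxicity under metabolic activation: rat liver microsomes and NADPH, 0.5 mg/mL final each, added with compounds to p53RE-bla HCT-116 cells; 16 h at 37 C, then ATP luminescence read.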

A short description of experiment [8]: p53 small molecule agonists, cell-based qHTS assay: qHTS cell viability counter screen (AID 1963581). Also: nearly all actives have a fitted effect of over 45% in size. The method, boiled down:
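ATP content measured by luminescence in HCT-116 p53RE-bla cells treated 16 h at 37 C, same wells as the reporter screen.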

The target in experiment [9] is 5-hydroxytryptamine receptor 2A (Homo sapiens) (UniProt P28223). Nature of the experiment: 5-hydroxytryptamine receptor 2A (HTR2A) small molecule agonists, cell-based qHTS assay (AID 1963587). Also: nearly all actives have a fitted effect of over 30% in size. The gist of the method: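 HTR2A-CHO cells, plated 18 h at 37 C/5% CO2, dye-loaded 1 h at 37 C; compounds in DMSO added by pin tool (agonist mode). Intracellular calcium flux read as kinetic fluorescence on FDSS over 2 min at 1 s intervals.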

In experiment [10] the target is Muscarinic acetylcholine receptor M1 (Homo sapiens) (UniProt P11229). Nature of the experiment: Cholinergic receptor muscarinic 1 (CHRM1) small molecule antagonists, cell-based qHTS assay (AID 1963588). Also: nearly all actives have a fitted effect of over 40% in size. The gist of the method: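 Compounds were tested at 15 concentrations in three independent runs. Dye-loaded CHRM1-CHO cells were exposed 5 min at room temperature before stimulation by acetylcholine added at 50nM. Intracellular calcium was read kinetically on FDSS for 3 min.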

For experiment [11] the target is unchanged. Nature of the experiment: Cholinergic receptor muscarinic 1 (CHRM1) small molecule agonists, cell-based qHTS assay (AID 1963589). Also: nearly all actives have a fitted effect of over 35% in size. The gist of the method:
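Homogeneous fluorescence calcium flux, agonist mode. Human M1-expressing CHO cells; compound dosed at 15 concentrations, three independent runs; signal sampled every 1 sec.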

Experiment [12] is described as follows: cAMP Responsive Elements (CRE) small molecule agonists, cell-based qHTS assay (AID 1963590). The method, boiled down: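 HEK 293T cells stably bearing CRE-bla were plated at 2,000 cells per well and rested 18 h. Compounds, positive controls or DMSO were added for 3 h at 37 C. LiveBLAzer B/G substrate was then loaded for 2 h at room temperature.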
The nature of experiment [13]: cAMP Responsive Elements (CRE) small molecule antagonists, cell-based qHTS assay (AID 1963591; active = well fitted inhibition curve with a large enough effect in the signal ratio in the repeat runs, not every such curve was filed as active; the % refers to the signal ratio). The method, boiled down:
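First, CRE-bla HEK293T cells settled 18 h at 37 C. Next, compound and 0.25 uM final NKH477 were applied for 3 h. Last, LiveBLAzer B/G substrate was loaded for 2 h at room temperature.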

For experiment [14], the target named is Beta-2 adrenergic receptor (Homo sapiens) (UniProt P07550). Nature of the experiment: Adrenergic beta2 receptor (ADRB2) small molecule antagonists, cell-based qHTS assay (AID 1963592). Also: series mostly up to about 92 µM; nearly all actives have a fitted effect of over 50% in size. The gist of the method: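 Assay format: CHO-ADRB2 cells, 18-20hr seeding at 37C/5% CO2, then compound plus 1nM isoproterenol agonist mix for 0.5hr RT. Homogeneous time-resolved fluorescence cAMP detection after 1hr, expressed as 665/615 nm ratio.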

Experiment [15] shares this target. Description: Adrenergic beta2 receptor (ADRB2) small molecule agonists, cell-based qHTS assay (AID 1963593).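 Also: CHO cells stably overexpressing human ADRB2.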 The gist of the method: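 CHO cells stably over-expressing ADRB2 were plated overnight at 37C, then dosed with compounds plus a stimulation mix containing 100uM IBMX and 25uM Ro-20-1724 for 0.5hr at room temperature. cAMP was measured by HTRF competition, 1hr.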

Experiment [16] has as its target D(2) dopamine receptor (Homo sapiens) (UniProt P14416). Description: Dopamine D2 receptor (DRD2) small molecule agonists, cell-based qHTS assay (AID 1963594). Also: nearly all actives have a fitted effect of over 35% in size. The method, boiled down:
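HEK293 cells stably expressing DRD2 were cultured 24 h at 37 C, then given Ro20-1724 (0.1 mM final) and compounds for 10 min at room temperature. NKH477 (200nM) was then added for 30 min. cAMP was read by HTRF.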

The target is the same in experiment [17]. Description: Dopamine D2 receptor (DRD2) small molecule antagonists, cell-based qHTS assay (AID 1963595; active = well fitted inhibition curve with a large enough effect in the signal ratio in the repeat runs, with a control signal flat; the % refers to the signal ratio; also: potency is read from the fitted curve at half-maximal effect). The method, boiled down: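 Antagonist mode in DRD2-HEK293 cells: after compound addition with 0.1 mM Ro20-1724, cells received quinpirole (12 nM) and NKH477 (200 nM) for 30 min at room temperature; HTRF cAMP read after 1 h detection.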
Experiment [18] can be described thus: p53 small molecule agonists, cell-based qHTS assay with human liver microsomes: qHTS cell viability counter screen (AID 1963579). Also: nearly all actives have a fitted effect of over 45% in size. The gist of the method:
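p53RE-bla cells (4,000/well) were pre-incubated 5 h at 37 C, then given compounds in DMSO plus human liver microsomes (0.5 mg/mL final) and NADPH (0.5 mg/mL final) for 16 h at 37 C. Viability was read by CellTiter-Glo luminescence.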

In experiment [19] the target is 5-hydroxytryptamine receptor 2A (Homo sapiens) (UniProt P28223). Description: 5-hydroxytryptamine receptor 2A (HTR2A) small molecule antagonists, cell-based qHTS assay (AID 1963586). Also: nearly all actives have a fitted effect of over 45% in size. The gist of the method: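 CHO cells stably expressing human HTR2A were plated for 18 h at 37 C, then loaded with calcium dye for 1 h. Compounds were preincubated 5 min at room temperature before DOI (4 nM solution) was added. Kinetic fluorescence was read for 3 min.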

A short description of experiment [20]: p53 small molecule agonists, cell-based qHTS assay (AID 1963582; active = well fitted activation curve with a large enough effect in the signal ratio in the repeat runs, not every such curve was filed as active; the % refers to the signal ratio). The gist of the method: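 16 h compound exposure (37 C) of p53 response element–bla cells, preceded by 5 h recovery at 37 C/5% CO2; read-out via LiveBLAzer B/G FRET substrate, 2 h RT, fluorescence intensity.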

Results filed as inconclusive are left out. The source holds several records for some structures; these can differ, active in one and inactive in another. The source made the active and inactive calls. Unless noted, calls follow the shape of the full dose curve.

Chain of 5-hydroxytryptamine receptor 2A (Homo sapiens) (P28223 whole entry, looked up): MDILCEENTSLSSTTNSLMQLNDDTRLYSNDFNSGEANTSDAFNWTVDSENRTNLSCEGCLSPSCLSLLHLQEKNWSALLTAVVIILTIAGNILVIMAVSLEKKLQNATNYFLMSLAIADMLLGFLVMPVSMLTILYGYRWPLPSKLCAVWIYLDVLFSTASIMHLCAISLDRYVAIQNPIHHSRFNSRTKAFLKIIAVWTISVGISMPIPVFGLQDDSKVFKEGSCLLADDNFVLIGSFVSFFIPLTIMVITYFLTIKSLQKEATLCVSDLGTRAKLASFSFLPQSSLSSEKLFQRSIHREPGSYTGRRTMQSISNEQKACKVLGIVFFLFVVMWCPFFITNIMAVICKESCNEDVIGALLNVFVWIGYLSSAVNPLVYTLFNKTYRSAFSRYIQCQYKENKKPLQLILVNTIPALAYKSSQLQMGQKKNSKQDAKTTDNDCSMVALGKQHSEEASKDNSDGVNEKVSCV
Chain of Muscarinic acetylcholine receptor M1 (Homo sapiens) (P11229 whole entry, looked up): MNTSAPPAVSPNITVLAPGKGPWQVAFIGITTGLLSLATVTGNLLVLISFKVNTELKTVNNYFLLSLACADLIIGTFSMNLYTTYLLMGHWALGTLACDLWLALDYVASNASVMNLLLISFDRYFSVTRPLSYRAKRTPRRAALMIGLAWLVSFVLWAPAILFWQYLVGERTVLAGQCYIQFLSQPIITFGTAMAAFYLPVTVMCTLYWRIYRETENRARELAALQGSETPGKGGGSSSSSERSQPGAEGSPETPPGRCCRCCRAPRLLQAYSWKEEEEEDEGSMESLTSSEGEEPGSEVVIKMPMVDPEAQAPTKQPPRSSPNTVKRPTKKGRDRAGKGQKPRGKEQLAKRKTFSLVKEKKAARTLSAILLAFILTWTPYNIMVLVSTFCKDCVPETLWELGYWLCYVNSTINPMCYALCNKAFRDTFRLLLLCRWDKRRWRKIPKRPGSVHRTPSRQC
Chain of KiSS-1 receptor (Homo sapiens) (Q969F8 whole entry, looked up): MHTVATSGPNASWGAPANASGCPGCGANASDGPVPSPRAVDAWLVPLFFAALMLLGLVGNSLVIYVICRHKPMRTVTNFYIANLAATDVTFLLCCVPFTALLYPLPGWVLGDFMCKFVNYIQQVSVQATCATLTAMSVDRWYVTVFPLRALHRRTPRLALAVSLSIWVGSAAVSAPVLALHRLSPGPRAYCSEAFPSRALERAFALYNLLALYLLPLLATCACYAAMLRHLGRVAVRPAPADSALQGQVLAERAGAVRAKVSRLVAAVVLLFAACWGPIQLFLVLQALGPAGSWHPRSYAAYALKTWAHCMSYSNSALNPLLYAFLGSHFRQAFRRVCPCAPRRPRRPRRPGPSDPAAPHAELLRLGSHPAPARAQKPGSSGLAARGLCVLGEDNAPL
Chain of D(2) dopamine receptor (Homo sapiens) (P14416 whole entry, looked up): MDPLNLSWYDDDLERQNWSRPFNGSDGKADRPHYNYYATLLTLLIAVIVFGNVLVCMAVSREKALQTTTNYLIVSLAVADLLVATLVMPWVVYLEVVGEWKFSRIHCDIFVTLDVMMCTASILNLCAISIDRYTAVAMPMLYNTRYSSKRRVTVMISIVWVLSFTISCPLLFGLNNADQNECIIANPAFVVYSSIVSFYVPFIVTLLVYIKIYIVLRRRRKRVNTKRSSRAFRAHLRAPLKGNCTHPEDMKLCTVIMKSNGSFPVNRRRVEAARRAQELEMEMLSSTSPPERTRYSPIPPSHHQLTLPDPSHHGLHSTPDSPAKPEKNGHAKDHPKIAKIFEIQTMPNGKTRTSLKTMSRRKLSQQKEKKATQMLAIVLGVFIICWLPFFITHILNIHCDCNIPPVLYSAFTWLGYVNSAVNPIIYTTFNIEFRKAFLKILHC
Chain of Gonadotropin-releasing hormone receptor (Homo sapiens) (P30968 whole entry, looked up): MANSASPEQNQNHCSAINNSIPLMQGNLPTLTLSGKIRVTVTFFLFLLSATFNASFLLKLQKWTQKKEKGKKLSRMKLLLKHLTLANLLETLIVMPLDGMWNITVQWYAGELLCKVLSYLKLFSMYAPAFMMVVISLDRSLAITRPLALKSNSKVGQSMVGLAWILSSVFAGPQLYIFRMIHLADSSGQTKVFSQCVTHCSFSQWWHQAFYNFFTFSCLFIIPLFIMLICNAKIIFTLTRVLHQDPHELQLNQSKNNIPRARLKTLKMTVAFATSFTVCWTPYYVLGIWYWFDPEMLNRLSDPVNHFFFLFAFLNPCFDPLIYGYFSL
Chain of Beta-2 adrenergic receptor (Homo sapiens) (P07550 whole entry, looked up): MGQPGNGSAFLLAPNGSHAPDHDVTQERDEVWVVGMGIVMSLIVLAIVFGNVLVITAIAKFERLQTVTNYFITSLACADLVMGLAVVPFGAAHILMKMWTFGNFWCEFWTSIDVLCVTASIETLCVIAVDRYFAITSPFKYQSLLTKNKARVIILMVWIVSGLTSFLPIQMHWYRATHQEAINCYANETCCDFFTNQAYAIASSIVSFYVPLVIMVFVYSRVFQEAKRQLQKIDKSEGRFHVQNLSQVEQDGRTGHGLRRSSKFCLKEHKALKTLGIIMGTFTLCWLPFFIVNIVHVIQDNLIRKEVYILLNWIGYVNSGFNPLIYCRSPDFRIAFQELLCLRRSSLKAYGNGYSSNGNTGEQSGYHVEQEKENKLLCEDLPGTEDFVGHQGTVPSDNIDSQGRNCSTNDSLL

As to `C=Cc1ccc(C)cc1`, the Potency result in experiment [1], in experiment [2], in experiment [3], in [4], in [5] and in experiment [6] was “inactive” each time. In addition, the Potency result in experiment [7], in experiment [8], in experiment [9], in experiment [10], in experiment [11] and in experiment [12] was “inactive” each time. For the same compound, the Potency result in [13], in experiment [14], in experiment [15], in [16] and in experiment [17] was “inactive” in each case.

With `O=C1C(c2[nH]c3ccccc3c2O)=Nc2ccccc21`, the Potency result in experiment [1], in [2], in experiment [3], in [4], in experiment [5] and in experiment [6] was “inactive” in each case. Moreover, the Potency result in experiment [18], in experiment [7], in experiment [8], in experiment [19], in experiment [9] and in experiment [10] was “inactive” each time. Moreover, the Potency entry in experiment [11], in [12], in experiment [14], in experiment [15], in experiment [16] and in experiment [17] was “inactive” each time.

For the compound `O=C1CCCCCCCCCCCN1`, the Potency result in experiment [1], in experiment [2], in [3], in [4], in experiment [5] and in experiment [18] was “inactive” throughout. Besides, the Potency entry in experiment [8], in [20], in experiment [19], in [9], in experiment [10] and in experiment [11] was “inactive” throughout. The Potency entry in experiment [12], in experiment [13], in experiment [14], in experiment [15], in [16] and in experiment [17] was “inactive” in each case.

Take `C=CCOC(=O)C(=C)C`: the Potency result in [1], in experiment [2], in experiment [3], in experiment [4], in experiment [5] and in experiment [18] was “inactive” in each case. Further, the Potency entry in [7], in [8], in experiment [20], in experiment [19], in [9] and in [10] was “inactive” throughout. Besides, the Potency entry in experiment [11], in [12], in experiment [13], in experiment [15], in experiment [16] and in experiment [17] was “inactive” each time.

For the compound `CC(=O)OC(C)C`, the Potency result in experiment [1], in experiment [2], in [3], in [4], in [5] and in experiment [6] was “inactive” throughout. The Potency entry in experiment [18], in [8], in [20], in experiment [19], in experiment [9] and in experiment [10] was “inactive” in each case. Besides, the Potency entry in experiment [12], in [13], in experiment [14], in experiment [15], in [16] and in experiment [17] was “inactive” in each case.

Consider `CC(=O)c1ccccc1`, for which the Potency result in experiment [1], in experiment [2], in experiment [3], in [4], in [5] and in [6] was “inactive” each time. Besides, the Potency result in experiment [18], in experiment [7], in experiment [8], in experiment [20], in [19] and in [9] was “inactive” in each case. The Potency result in [10], in experiment [11], in [12], in experiment [13], in [14] and in [16] was “inactive” in each case. Further, in [17], the Potency entry was “inactive”.

For the compound `CCC(C)(C)C(=O)O[C@H]1C[C@@H](C)C=C2C=C[C@H](C)[C@H](CC[C@@H]3C[C@@H](O)CC(=O)O3)[C@H]21`, the Potency entry in experiment [1], in [2], in [3], in experiment [4], in [6] and in experiment [18] was “inactive” each time. In addition, the Potency result in [7], in experiment [8], in experiment [12], in experiment [14] and in experiment [16] was “inactive” each time. For the same compound, the Potency in experiment [17] is 19.3 µM (active) and inactive.

Take `CCCCC(CC)COC(=O)c1ccc(C(=O)OCC(CC)CCCC)cc1` (centres undefined): the Potency result in [1], in experiment [2], in [3], in experiment [4], in experiment [5] and in experiment [6] was “inactive” each time. Moreover, the Potency entry in experiment [18], in experiment [8], in [20], in experiment [19], in [9] and in experiment [10] was “inactive” in each case. Besides, the Potency entry in experiment [11], in experiment [12], in experiment [13], in experiment [14], in experiment [15] and in experiment [16] was “inactive” each time. The Potency result in [17] is “inactive”.

Values taken from PubChem BioAssay (Tox21).
